# Test results reported in ChEMBL document CHEMBL3988442, “University of Dundee, Small-Polar-MMV Screening Library” (2021).
# Columns and labels:
# [1] = target: T1, Aspartate--tRNA(Asp/Asn) ligase (Mycobacterium tuberculosis (strain ATCC 25618 / H37Rv)) (UniProt P9WFW3); assay: Assay for Asp RNA synthetase-1 from Mycobacterium tuberculosis; type: functional; parameters: scale not given: direction of the effect not stated beside the values; conditions: 30 µM; further: in the data most compounds retested in dose-response had high values
# T1 sequence (whole entry): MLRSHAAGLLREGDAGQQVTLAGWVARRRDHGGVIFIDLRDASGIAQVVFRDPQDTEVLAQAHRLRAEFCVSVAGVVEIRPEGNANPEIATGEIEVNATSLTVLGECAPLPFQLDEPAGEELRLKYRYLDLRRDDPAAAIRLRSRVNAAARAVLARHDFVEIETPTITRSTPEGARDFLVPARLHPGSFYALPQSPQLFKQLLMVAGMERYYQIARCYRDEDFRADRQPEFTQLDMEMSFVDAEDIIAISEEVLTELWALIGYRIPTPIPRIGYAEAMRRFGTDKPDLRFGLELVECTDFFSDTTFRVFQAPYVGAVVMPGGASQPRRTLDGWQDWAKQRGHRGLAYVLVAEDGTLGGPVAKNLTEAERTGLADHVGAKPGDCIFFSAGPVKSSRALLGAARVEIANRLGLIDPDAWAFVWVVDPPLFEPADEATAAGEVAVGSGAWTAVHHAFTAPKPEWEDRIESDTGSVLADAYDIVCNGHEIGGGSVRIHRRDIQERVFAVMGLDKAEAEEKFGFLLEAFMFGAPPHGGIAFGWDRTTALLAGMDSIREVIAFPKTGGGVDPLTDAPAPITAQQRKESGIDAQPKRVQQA
# [2] = target: Shiga toxin 2 (Escherichia coli O157:H7) (UniProt P09385+P09386); assay: E. coli 0.157:H7 Shiga Toxin SOP - stx2 screening assay; type: functional; parameters: scale not given: direction of the effect not stated beside the values; conditions: 30 µM
SMILES,Percent Effect [1] [%],Percent Effect [2] [%]
COc1ccccc1C(=O)N1CC(Cc2nccc3ccn(C)c23)C1,-0.878,-11.7
NC(=O)c1cccc(CC2CCN(C(=O)CCCN3CCOCC3)C2)c1 (stereo not given),6.21,-6.5
Cn1c(Cn2ccnc2)nnc1C1CCN(C(=O)C2(C)CC2)CC1,-0.661,-12.1
Cc1cc(C)c2nc(CN3CCCC(c4cc[nH]n4)C3)cc(O)c2c1 (stereo not given),4.05,0.0646
CC1CN(CC(=O)NC(=O)NCc2ccccc2)CCO1 (stereo not given),-6.29,-0.513
COCCNC(=O)NCCc1ccn(-c2ccccc2)n1,-4.41,3.32
CCn1ncc2c1C(COCC1CC1)CN(C(=O)c1cccs1)C2 (stereo not given),-1.73,33.1
CN(CC(=O)NC1(C#N)CCCC1)C1CCCN(c2cccnn2)C1 (stereo not given),7.28,21.9
Cc1cnn(CC2CCCCN2C(=O)Cc2csc(C)n2)c1 (stereo not given),-2.23,1.16
O=C(CCNC(=O)C1CCCC1)NCc1cccnc1-n1cncn1,0.59,23.7
Cc1nccn1C1CCCN(C(=O)C2=NN(C)C(=O)CC2)C1 (stereo not given),-1.52,19
CCN1CCN(c2ccc(CNC(=O)c3c(C)noc3C)cn2)CC1,-3.84,-40.9
O=S(=O)(Cc1ccccc1)N1CCCn2cnc(CN3CCCC3)c2C1,16,-5.12
CCOC(=O)CCNC(=O)N1CCN(c2nc3ccccc3n2C)CC1,-4.71,-68.4
CCc1ccsc1C(=O)N1CCN(C(=O)CC(F)(F)F)CC1,-0.116,-16.6
CC(=O)N1CC(Cc2nccc3ccn(C)c23)C1,1.31,-32.1
CCN1CCOC(CNCc2ccccc2OCC(=O)N(C)C)C1 (stereo not given),-4.95,21.6
Cc1ccc(C(=O)NS(=O)(=O)c2cc(Cl)ccc2Cl)c(=O)[nH]1,0,-9.88
Cc1ccc(NC(=O)C2CSCN2C(=O)c2cc[nH]n2)c(C)c1 (stereo not given),-3.15,12
Cc1nc(CN2CCCC2c2nc(C(C)C)no2)cs1 (stereo not given),-4.9,12.9
CNc1cc(N2CCCC2CNCc2ccc(Cl)o2)ncn1 (stereo not given),-2.44,26.8
CCC(C)(C)NC(=O)CN(C)C(c1cccc(F)c1)c1ccccn1 (stereo not given),-1.18,15.1
CC(C)[C@H](NC(=O)NC1CCS(=O)(=O)C1)C(=O)Nc1cccnc1 (stereo not given in full),-0.929,-52.8
Cc1ccc(S(=O)(=O)N2C[C@H]3C[C@H](NC(=O)c4ccnn4C)[C@H]3C2)cc1,0.283,8.81
CNC(=O)c1cc2c(nc1NCC(C)C)CCN(S(=O)(=O)C1CC1)CC2,-2.58,1.28

SMILES,Percent Effect [1] [%],Percent Effect [2] [%]
COc1ccc2c(c1)CN(Cc1nc3ccsc3c(=O)[nH]1)CC2,-2.11,10.8
CC(C(=O)NCc1ccnc(N2CCN(C)CC2)c1)n1cccn1 (stereo not given),-3.86,6
CCOC(=O)CCCNC(=O)CN1CCN(c2ncccn2)CC1,6.48,-56.7
COCC1CN(C(=O)C2=CCCCC2)Cc2cnn(CC3CC3)c21 (stereo not given),0.918,-7.05
CS(=O)(=O)N1CC[C@H]2O[C@H](C(=O)NCCc3ccncc3)CC[C@H]21,7.02,-26
Cc1ccoc1-c1nnc(CN2CCn3c(nnc3C3CC3)C2)o1,-2.98,-36.6
CCC(NC(=O)c1ccco1)c1ccccc1OCC(=O)N1CCCC1 (stereo not given),0.611,-10.6
CC(=O)NCCNC(=O)c1sc(-c2ccc(C)cc2C)nc1C,3,2.48
CC(C)(CNC(=O)CCOc1cccc(F)c1)C(N)=O,-0.256,29.6
Cc1cc(CN(C)C(=O)NC2CCS(=O)(=O)C2)no1 (stereo not given),-1.18,14.9
Fc1ccc(CN2CCCC2c2cncc(-n3ccnc3)n2)cc1 (stereo not given),3.75,24.5
c1cncc(C2COC3(CCN(CC4CC4)CC3)C2)c1 (stereo not given),-0.915,-13.1
COc1ccc2c(c1)CC(NC(=O)NCc1cccs1)CO2 (stereo not given),-4.82,-8.88
Cc1nn(C)c(C)c1C1CCCN1CC(=O)NC(C1CC1)C1CC1 (stereo not given),-3.8,-0.393
CCC(=O)Nc1ccc(C(C)NC(=O)COCCOC)cc1 (stereo not given),0.539,-16.3
Cc1cnn(CC(C)NCc2ccc(S(C)(=O)=O)cc2)c1 (stereo not given),1.18,-66.9
CCC1=N[C@@]2(CC[C@@H]3CN(S(=O)(=O)CC)C[C@@H]32)C(=O)N1CC(C)C,2.06,-9.69
CCc1noc(C(C)N2CCN(Cc3ncc(C(C)(C)C)o3)CC2)n1 (stereo not given),-1.28,23.4
CNC(=O)CN1CCCC12CCN(C(=O)c1ccc(F)cc1)CC2,-5.42,-14.4
CCc1n[nH]c(C2CN(C(=O)c3nc(C)ncc3Cl)CCO2)n1 (stereo not given),0,-0.974
Cc1nc(C)n(CC2CCCCN2CCC(=O)Nc2cc(C)on2)n1 (stereo not given),-3.42,5.91
CS(=O)(=O)NC[C@@H]1OC[C@H]2CN(C(=O)c3ccc[nH]3)CC[C@H]21,3.32,0.898
CC(C)OCCCNC(=O)CN1CCC(N2CCN(C)C2=O)CC1,-3,-14.1
COc1cccc(NC(=O)N(CCO)Cc2ccsc2)c1,-1.36,-14.3
CCn1nc(C)c2nc(C(C)C)nc(N3CCCCC3)c21,8.83,-36.2
